The text below walks through data of PubChem BioAssay (NCI).

Compounds without any hit were thinned out: in the full panel of roughly 83,000, 20% have a hit.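 Treatment: one concentration, 48 hours, 96-well format. Scoring: percent growth, with anything below 10 considered active.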 Values without a mark were called inactive. The source made the active and inactive calls.

For this assay, the system named is MDA-MB-468 breast. The experiment in a line: NCI-60 one-dose screen, 48 h (100 = growth as untreated, 0 = no growth, -100 = all killed). The conditions noted are these: 10 µM unless noted.
For the compound `COc1ccc(Cn2cc(C(=O)N=Nc3c(O)[nH]c4ccc(Br)cc34)nn2)cc1`, the growth is 96.8%. For `Cc1ccc(Sc2sc(-c3ccccc3)nc2[P+](c2ccccc2)(c2ccccc2)c2ccccc2)cc1`, the growth was -61.8% (active). The figure for `CC(C)(C)c1ccc(S(=O)(=O)Oc2ccc(-c3sc4cc(OS(=O)(=O)c5ccc(C(C)(C)C)cc5)ccc4c3C(=O)c3ccc(OCCN4CCCCC4)cc3)cc2)cc1` is 90%; for `Cc1cc(=O)n2nc(-c3c[nH]c4ccccc34)sc2n1` it is 88.8%; for `COc1ccc(NC(=O)c2ccc(-c3ccccc3)cc2)c(C(N)=O)c1` it is 109%. In the case of `COc1cc2oc(-c3cccc(C(=O)Nc4ccc(C#N)cc4)c3)cc(=O)c2c(O)c1OC`, the growth is 77.3%.

Regarding `O=c1oc2c(cc1-c1ccccc1)c(=O)[nH]c1ccccc12`, the growth was 105%. For `CC/C(=C\c1ccc(N(C)C)cc1)c1ccncc1`, the growth is -12.7% (active). With `Oc1ccc(CSc2nnc(-c3cnccn3)o2)c2cccnc12` the figure was 7.59% (active); with `CC(C)(C)N1CCC1C(N)=O` (stereo not given), 108%. For `CCc1nn(Cc2ccccc2)c2nc(C)c(CCc3ccccc3)c(Cl)c12`, the growth was 88.3%. The figure for `Cc1c(Cl)cccc1N=C=S` is 97.8%; for `COc1ccc2cc(-c3ccc(C(=O)NN)c(C)n3)ccc2c1` it is 106%. Turning to `O=C(NCc1cccc(C(F)(F)F)c1)[C@H](CCC(=O)N1CCN(C2CCCCC2)CC1)N1C(=O)[C@@H](N2C(=O)OC[C@@H]2c2ccccc2)[C@H]1/C(Cl)=C/c1ccccc1`, the growth was -5.16% (active). As to `Cc1cc(C)cc(CCCCCCCCCCCCCCCCCC(=O)O)c1`, the growth was 106%.

Turning to `O=c1[nH][nH]c(-c2ccc(F)cc2)c1-c1nc2ccccc2s1`, the growth is 100%. Turning to `O=C(CN1C(=O)S/C(=C\C(Cl)=C\c2ccccc2)C1=O)NCCCn1ccnc1`, the growth is -28.2% (active).

Turning to `O=c1c2ccccc2n(CC(O)CN2CCCC2)c2c(Br)cccc12` (stereo not given), the growth was 97.1%.

Consider `CCCCC1(O)CCCCC1`, for which the growth is 94.9%. On to `COc1ccc(OC)c(/C=C2\COc3ccc(O)c(O)c3C2=O)c1`, for which the growth was 16.6%. Turning to `NCCNC(=O)c1cccc(COc2ccccc2NC(=O)c2cc(Cl)c(Cl)[nH]2)c1`, the growth is 96%.

In the case of `Cn1cc(-c2ccc3ncc(-c4ccc(CC(=O)Nc5cc(C(C)(C)C)no5)cc4)nc3c2)cn1`, the growth is 48.9%. In the case of `CC(C)CCN(CCCNc1c2c(nc3ccccc13)CCCC2)CCC(C)C`, the growth is 57.2%.

`COc1ccc(-c2nc(-c3nc4cc(Cl)c(F)cc4[nH]3)c3ccccn23)cc1`: the growth was 54.6%.

For `CCN(CC)CCC(CNc1c2ccc(Cl)cc2nc2ccc(OC)cc12)c1ccccc1` (stereo not given), the growth was -87.1% (active).
